Several values for one entry are separate records, joined by “and”; a condition that tells them apart may be missing. Equal values may be shown once. The campaign covered roughly 330,000 compounds. About 1,900 (0.58%) were called active. Another 4% or so got no clear call; they are omitted. Only a sample is shown. Potency and affinity values are given separately. A number with no mark means an inactive call. Cut-off read from the data, not from the text of the source: inconclusive = inhibition above about 70% without an active follow-up result; inactive = below that.

The record followed here is PubChem BioAssay AID449762 (Southern Research Specialized Biocontainment Screening …, 2010).

The experiment can be described thus: M. tuberculosis growth inhibition, HTS (AID 449762).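 Note: bacterial growth assessed after seven days of incubation.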 The following applies: M. tuberculosis H37Rv growth inhibition, 7H9 media; at 25 µM; stronger effect = higher value.
With `COc1ccc(-c2cn3cc(Cl)ccc3n2)cc1OC`, the inhibition was 35.8%.
With `COc1ccc(-c2cn3cc(C)ccc3n2)cc1OC`, the inhibition is -0.94%.
In the case of `Cc1ccc(CN(C)C(=O)C2CCC(=O)N(C3CCCCCC3)C2)cc1` (stereo not given) it was 0.77%; in that of `OCCC1CN(Cc2cccn2-c2cccnc2)CCN1C1CCCCC1` (stereo not given), -3.37%; in that of `CO/N=C/NC(=O)NOCc1c(Cl)cccc1Cl`, -5.31%.
Consider `NC(=O)NOCc1c(Cl)cccc1Cl`, for which the inhibition is -2.55%.
In the case of `CN(C(=O)c1ccc2nc(N)sc2c1)c1ccccc1` it was -7.17%; in that of `COc1ccc(NC(=O)/C(=C\c2cccs2)NC(=O)c2ccco2)cc1`, 6.87%.
Take `CCOC(=O)N1CCN(C(=O)CCCN2C(=O)CSc3nc(C)cc(C)c32)CC1`: the inhibition was 0.43%.
Then `COc1ccc(CS(=O)(=O)/C(Cl)=C(/Cl)C(=O)Nc2ccc(OC)nc2)cc1`, with 35%; and `COc1ccc(NC(=O)CCl)cn1`, with 55.6%; and `COc1ccc(S(=O)(=O)N2CCOCC2)cc1NC(=O)CCCOc1ccc(Cl)cc1C`, with -8.9%.
Consider `COc1ccc(-n2c(-c3ccc(Cl)cc3)c[n+]3c2CCCCC3)cc1`, for which the inhibition is -4.69%.
In the case of `COc1ccccc1-n1c(-c2ccccc2)c[n+]2c1CCc1ccccc1-2` it was 10.8% and 4.8%; in that of `O=c1cccc2n1C[C@@H]1C[C@@H]2CN(CC(O)c2ccc([N+](=O)[O-])cc2)C1` (stereo not given in full), 9.8%.
For `COc1ccccc1C(=O)COC(=O)c1cc([N+](=O)[O-])ccc1N1CCOCC1`, the inhibition was 32.4%.
As for `Cc1ccccc1Nc1c(-c2ccccn2)nc2c(C)cccn12`, the inhibition was 1.32%.
Then `Cc1cccn2c(Nc3ccccc3)c(-c3ccccn3)nc12`, with 67.1%; and `CCN(CC)C(=O)CSc1nnc(-c2c[nH]c3ccccc23)o1`, with 1.41%; and `CCSc1nnc(-c2ccc(S(=O)(=O)NCc3cccs3)cc2)o1`, with -2.17%.
In the case of `COc1ccccc1-c1nnc(SCC(=O)Nc2ccc(Cl)cc2Cl)o1` it was -3.38%; in that of `CSc1nnc(-c2ccc(Cl)cc2Cl)o1`, 26.3%; in that of `CCN(CC)C(=O)CSc1nnc(-c2ccc(S(=O)(=O)NCc3ccccc3Cl)cc2)o1`, 5.34%.
As to `Cc1ccc(C(=O)CSc2nnc(-c3c[nH]c4ccccc34)o2)cc1`, the inhibition is 0.92%.
Take `C/C(=N\O)c1noc(C)c1C(=O)Nc1nccs1`: the inhibition was -2.68%.
In the case of `O=S(=O)(c1cccc(-c2cn3ccccc3n2)c1)N1CCCCC1` it was 0.63%; in that of `CCOC(=O)[C@H]1NN=C(C(=O)OC)[C@@H]1c1ccccc1`, -5.97%; in that of `COCCOC(=O)N/C=C\c1nc2ccccc2c(=O)[nH]1`, -1.7%.
As to `COc1ccc(C2C(C(=O)N3CCN(C)CC3)c3cc(OC)c(OC)cc3C(=O)N2C)cc1` (stereo not given), the inhibition was 11%.
Then `CC(=O)c1ccc(NC(=O)C(C)O/N=C(\N)c2ccccc2)cc1` (stereo not given), with 1.95%.
In the case of `CCCc1ccc(-c2cc(C(=O)NC3=NCCS3)c3ccccc3n2)cc1` it was -0.06%; in that of `CC1CCCC(NC(=O)COC(=O)c2ccc(S(=O)(=O)N3CCOCC3)cc2)C1C` (stereo not given), -1.74%; in that of `Cc1ccc(C(=O)NNC(=O)c2csc(N3CCOCC3)n2)o1`, 0.22%.
In the case of `Cc1nn(-c2ccc(F)cc2F)c2c1-c1nc(N3CCCC3)ncc1CC2` it was 69.4%; in that of `Cc1nn(-c2ccccn2)c2c1-c1nc(N)ncc1CC2`, 0.53%.
Turning to `CCO/C=N/Nc1nc(C(F)(F)F)nc2c1cnn2Cc1ccccc1`, the inhibition is 60.4%.
Turning to `COc1ccc(OC)c(NC(=O)c2ccc(OCC(=O)N3CCOCC3)c(OC)c2)c1`, the inhibition is 1.16%.
Then `CCNc1nc(CN2CCCCC2)nc2scc(-c3ccccc3)c12`, with 40.7%; and `CN(Cc1ccccc1)c1nc(CN2CCOCC2)nc2scc(-c3ccccc3)c12`, with 5.04%.
With `O=C(Nc1ccccc1[N+](=O)[O-])C1=C(O)CCn2c1nc1ccccc12`, the inhibition was -3.87%.
Then `Cc1ccc(NC(=O)NCc2nc3ccccc3n2C)cc1`, with -2.85%.
As for `COC(=O)CN1C(=O)N(c2ccccc2)C(N(O)C(=O)Nc2ccccc2)C1(C)C` (stereo not given), the inhibition is 2.21%.
In the case of `COc1ccc(Nc2nc(N3CCN(C)CC3)nc3ccccc23)c(OC)c1` it was -4.21%.
`COc1ccc(Nc2nc(N3CCN(S(C)(=O)=O)CC3)nc3ccccc23)c(OC)c1`: the inhibition is 2.78%.
For the molecule `C=CCNC(=O)CN1C2CCCC1CC(NC(=O)c1ccccc1C)C2` (stereo not given), the inhibition is -6.37%.
With `O=C(COC(=O)c1ccccc1N1C(=O)C2C3CCC(C3)C2C1=O)c1ccccc1` (stereo not given), the inhibition was -3.76%.
Then `COc1cc([N+](=O)[O-])ccc1NC(=O)CN1CCc2cc(OC)c(OC)cc2C1`, with 6.98%.
With `CCOC(=O)C(NCCCCl)c1ccccc1` (stereo not given), the inhibition was 0.32%.
In the case of `COc1ccccc1OCCOCCN1CCCC1` it was -4.15%; in that of `COc1ccccc1OCCCCN1CCCCC1`, 2.93%; in that of `CCCc1cc(NC(=O)COC(=O)c2ccc(O)cc2O)n(-c2ccccc2)n1`, -2.82%.
In the case of `CCCc1cc(NC(=O)COC(=O)c2nccnc2N)n(-c2ccccc2)n1` it was 50.9%; in that of `C=CCNC(=S)NNC(=O)CCC(O)COCCC(C)C` (stereo not given), 1.2%.
Then `CCOC(=O)N1CCC(NC(=O)c2cc(COc3ccccc3SC)on2)CC1`, with 1.54%.
Regarding `CC1=NN(c2cccc(C(=O)O)c2)C(=O)/C1=C\C=C\c1ccco1`, the inhibition is -4.32%.
For the molecule `COc1cc(/C=C2/C(=O)N(c3ccc(C)c(C)c3)N=C2C)cc([N+](=O)[O-])c1O`, the inhibition is -4.94%.
Turning to `Cc1nn(C)c(C)c1CNC(=O)Nc1cccc(Cl)c1C`, the inhibition is -2.03%.
On to `Cc1ccc([N+](=O)[O-])c(NC2OC(CO)C(O)C2O)c1` (stereo not given), for which the inhibition was -2.66%.
`COc1ccc(C2CC(c3ccc(Br)cc3)=NN2C(=O)c2cccnc2)cc1` (stereo not given): the inhibition was 47.5%.
`N#CCc1nc2ccc(S(=O)(=O)N3CCOCC3)cc2s1`: the inhibition was -0.38%.
For `Cc1ccccc1CN1CCCN(Cc2ccc(Cl)cc2)S1(=O)=O`, the inhibition is 2.25%.
In the case of `CCOC(=O)c1c(NC(=O)CCCC(=O)O)sc2c1CCC2` it was 1.76%; in that of `CCOC(=O)c1c(NC(C)=O)sc2c1CCC(C=O)=C2Sc1ccccc1`, 6.72%; in that of `COc1cccc(Cn2c(=O)ccc3ccccc32)c1`, 7.74%.
Regarding `O=C(Nc1ccc(Oc2cccc(C(F)(F)F)c2)nc1)c1ccccc1`, the inhibition is 14%.
In the case of `Cc1ccc(C(=O)Nc2ccc(Oc3cccc(C(F)(F)F)c3)nc2)cc1` it was 3.4%; in that of `O=C1CN=CN=CN1c1ccc(Cl)cc1Cl`, 10.8%.
For `CCOC(=O)N1CCN(C(=O)C2CCC(=O)N(CCCc3ccccc3)C2)CC1` (stereo not given), the inhibition was -4.71%.
Then `Cc1cc(C)n(-c2nc3ccccc3c(=O)n2OCC(N)=O)n1`, with 13.1%; and `Cc1cc(CC(C)C)n(-c2nc3ccccc3c(=O)n2OCc2ccccc2)n1`, with 58.9%; and `Cc1ccc(S(=O)(=O)NCC(=O)N(CC(=O)NCC2CCCO2)c2ccc(Cl)cc2)cc1` (stereo not given), with -3.29%.
Then `COc1ccc(C(=O)NNC(=O)CSc2nc3c(c(=O)n(C)c(=O)n3C)n2C)cc1`, with 1.02%; and `O=C(Nc1ccc(C(F)(F)F)cc1)c1ccccc1`, with 0.07%.
In the case of `COc1cc(NC(=O)C[n+]2ccc(C(=O)c3ccccc3)cc2)cc(OC)c1` it was -7.81%.
As for `C[C@@H](CN1C(=O)C(=O)NC[C@@H]1Cc1ccc(O)cc1)NC(=O)Cc1ccccc1`, the inhibition was -2.19%.
As for `Cn1cccc1-c1cc(C(=O)N/N=C/c2ccc(F)cc2)[nH]n1`, the inhibition was -3.95%.
In the case of `CN(Cc1ccco1)c1ncnc2ccc(-c3ccoc3)cc12` it was 17.5%; in that of `Cc1sc2ncnc(N(C)Cc3ccco3)c2c1C`, -1.32%.
In the case of `CCOC(=O)C1=NN(c2ccccc2)C(c2ccccc2)CC1=O` (stereo not given), the inhibition was 12.7%.
As for `C=CCOc1ccc(C2CC(C)=NN2c2ccccc2)cc1` (stereo not given), the inhibition was 3.55%.
Regarding `Cc1ccc(N2C(=O)C3C(c4ccccc4)(C2=O)C3(c2ccccc2)c2ccccc2)cc1` (stereo not given), the inhibition is 20.2%.
Then `O=C1c2ccccc2C(=O)N1c1ccc(Cl)cc1`, with -5.93%; and `O=c1c(Br)c(NCc2ccccc2)cnn1-c1ccc(F)cc1`, with -5.73%.
As to `O=C(O)c1ccc(Sc2nnnn2-c2ccccc2)c([N+](=O)[O-])c1`, the inhibition is 3.58%.
Regarding `Cn1nnnc1Sc1ccc(C(=O)O)cc1[N+](=O)[O-]`, the inhibition is 2.4%.
Then `COc1ccc(C(=O)c2ccc(N3CCN(C4CC(=O)NC4=O)CC3)cc2)cc1F` (stereo not given), with 0.26%; and `Nc1ncnc(Sc2ccccc2)c1[N+](=O)[O-]`, with -0.35%.
`Cc1nc(Sc2ccccc2)c(C#N)c(C)c1[N+](=O)[O-]`: the inhibition was 3.11%.
Then `C=CCNC(=O)COc1cc(C)cc(C)c1C`, with -2.5%; and `CCOc1ccc(CCNC(=O)Cn2c(=O)c3cccn3c3cccnc32)cc1`, with -8.95%.
Take `Cn1cnc([N+](=O)[O-])c1Sc1ccccc1`: the inhibition was -3.64%.
Consider `Cc1ccc(Sc2c([N+](=O)[O-])ncn2C)cc1`, for which the inhibition was -9.59%.
In the case of `Cc1cc(OC(=O)C(c2ccccc2)c2ccccc2)c([N+](=O)[O-])c(=O)[nH]1` it was 1.27%; in that of `CC1=NN2C(=N)/C(=C\c3cc(C)n(-c4ccccc4)c3C)C(=O)N=C2S1`, -0.68%; in that of `NC(=O)CSc1n[nH]c(=O)n1CCc1ccccc1`, -5.89%.
